PubChem BioAssay AID1159580 (chemical genetic matrix, 2015)
Out of some 5,500 compounds screened, about 2,000 (36%) were called active. Not shown: some 18% with an inconclusive outcome. Cut-off read from the data, not from the text of the source: active = normalized growth mostly below about 0.91 (no sharp cut-off); inconclusive = no clear call, values can overlap the other calls; inactive = mostly above about 0.92. The list shows a part of the results.

Test: chemical genetic growth profiling, strain panel (AID 1159580);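 note: tested at 20 µM; growth read once vehicle control cultures reached saturation at 30 °C; 1 = growth at the plate median or of vehicle wells; lower values mean less growth of the strain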
Conditions: S. cerevisiae deletion strains, growth OD
[1] = locus YAR019C, strain CDC15, stronger effect = lower value
[2] = locus YBL105C, strain PKC1, stronger effect = lower value
[3] = locus YBR135W, strain CKS1, stronger effect = lower value
[4] = locus YBR136W, strain MEC1, stronger effect = lower value
[5] = locus YBR160W, strain CDC28, stronger effect = lower value
[6] = locus YDL017W, strain CDC7, stronger effect = lower value
[7] = locus YDL028C, strain MPS1, stronger effect = lower value
[8] = locus YDL101C, strain DUN1, stronger effect = lower value
[9] = locus YDL108W, strain KIN28, stronger effect = lower value
[10] = locus YDL132W, strain cdc53, stronger effect = lower value
[11] = locus YDL214C, strain PRR2, stronger effect = lower value
[12] = locus YDR052C, strain DBF4, stronger effect = lower value
[13] = locus YDR054C, strain cdc34, stronger effect = lower value
[14] = locus YDR226W, strain ADK1, stronger effect = lower value
[15] = locus YDR477W, strain SNF1, stronger effect = lower value
[16] = locus YER123W, strain YCK3, stronger effect = lower value
[17] = locus YER133W, strain GLC7, stronger effect = lower value
[18] = locus YFL009W, strain cdc4, stronger effect = lower value
[19] = locus YFL029C, strain CAK1, stronger effect = lower value
[20] = locus YFR003C, strain YPI1, stronger effect = lower value
[21] = locus YFR019W, strain FAB1, stronger effect = lower value
[22] = locus YFR028C, strain CDC14, stronger effect = lower value
[23] = locus YGR040W, strain KSS1, stronger effect = lower value
[24] = locus YGR052W, strain FMP48, stronger effect = lower value
[25] = locus YGR092W, strain DBF2, stronger effect = lower value
[26] = locus YHR030C, strain SLT2, stronger effect = lower value
[27] = locus YHR079C, strain IRE1, stronger effect = lower value
[28] = locus YHR082C, strain KSP1, stronger effect = lower value
[29] = locus YHR205W, strain SCH9, stronger effect = lower value
[30] = locus YIL147C, strain SLN1, stronger effect = lower value
[31] = locus YJL095W, strain BCK1, stronger effect = lower value
[32] = locus YJL128C, strain PBS2, stronger effect = lower value
[33] = locus YJL157C, strain FAR1, stronger effect = lower value
[34] = locus YJR016C, strain ILV3, stronger effect = lower value
[35] = locus YJR066W, strain TOR1 (second series), stronger effect = lower value
[36] = locus YJR066W, strain TOR1, stronger effect = lower value
[37] = locus YKL048C, strain ELM1, stronger effect = lower value
[38] = locus YKL067W, strain YNK1, stronger effect = lower value
[39] = locus YKL101W, strain HSL1, stronger effect = lower value
[40] = locus YKL193C, strain SDS22, stronger effect = lower value
[41] = locus YKL203C, strain TOR2, stronger effect = lower value
[42] = locus YLR113W, strain HOG1, stronger effect = lower value
[43] = locus YLR133W, strain CKI1, stronger effect = lower value
[44] = locus YLR403W, strain SFP1, stronger effect = lower value
[45] = locus YML070W, strain DAK1, stronger effect = lower value
[46] = locus YMR001C, strain CDC5, stronger effect = lower value
[47] = locus YMR205C, strain PFK2 (second series), stronger effect = lower value
[48] = locus YMR277W, strain FCP1, stronger effect = lower value
[49] = locus YNL006W, strain LST8, stronger effect = lower value
[50] = locus YNL020C, strain ARK1, stronger effect = lower value
[51] = locus YNL161W, strain CBK1, stronger effect = lower value
[52] = locus YNL183C, strain NPR1, stronger effect = lower value
[53] = locus YNL207W, strain RIO2, stronger effect = lower value
[54] = locus YNL222W, strain SSU72, stronger effect = lower value
[55] = locus YNL307C, strain MCK1 (second series), stronger effect = lower value
[56] = locus YOL078W, strain AVO1, stronger effect = lower value
[57] = locus YOL136C, strain PFK27, stronger effect = lower value
[58] = locus YOR061W, strain CKA2, stronger effect = lower value
[59] = locus YOR119C, strain RIO1, stronger effect = lower value
[60] = locus YOR231W, strain MKK1, stronger effect = lower value
[61] = locus YOR329C, strain SCD5, stronger effect = lower value
[62] = locus YPL031C, strain PHO85, stronger effect = lower value
[63] = locus YPL153C, strain RAD53, stronger effect = lower value
[64] = locus YPL204W, strain HRR25, stronger effect = lower value
[65] = locus YPL209C, strain IPL1, stronger effect = lower value
[66] = locus YPL256C, strain CLN2, stronger effect = lower value
[67] = locus YPR025C, strain CCL1, stronger effect = lower value
[68] = locus YPR106W, strain ISR1, stronger effect = lower value
[69] = locus YPR111W, strain DBF20, stronger effect = lower value
[70] = strain NNK1, stronger effect = lower value
[71] = strain TSCII, stronger effect = lower value

Measured: normalized growth

O=S(=O)(Nc1cc(C(F)(F)F)cc(C(F)(F)F)c1)c1ccc(Cl)s1
inactive: [1] 0.927 | [2] 0.921 | [3] 0.93 | [4] 0.922 | [5] 0.923 | [6] 0.925 | [7] 0.928 | [8] 0.942 | [9] 0.939 | [10] 0.925 | [11] 0.818 | [13] 0.926 | [14] 0.914 | [15] 0.808 | [16] 0.622 | [17] 0.83 | [18] 0.92 | [19] 0.928 | [20] 0.927 | [22] 0.927 | [23] 0.835 | [24] 0.619 | [29] 0.808 | [30] 0.927 | [31] 0.605 | [32] 0.906 | [33] 0.802 | [34] 0.921 | [35] 0.856 | [36] 0.668 | [38] 0.841 | [40] 0.933 | [41] 0.786 | [43] 0.772 | [44] 0.837 | [45] 0.718 | [46] 0.93 | [47] 0.852 | [48] 0.931 | [49] 0.941 | [50] 0.726 | [51] 0.927 | [52] 0.568 | [53] 0.914 | [54] 0.934 | [55] 0.645 | [56] 0.923 | [58] 0.836 | [59] 0.838 | [61] 0.927 | [62] 0.706 | [65] 0.927 | [67] 0.929 | [68] 0.934 | [69] 0.923 | [70] 0.919 | [71] 0.917
active: [12] 0.891 | [21] 0.772 | [25] 0.369 | [26] 0.246 | [27] 0.51 | [28] 0.48 | [37] 0.701 | [39] 0.685 | [42] 0.55 | [57] 0.67 | [60] 0.558 | [63] 0.617 | [64] 0.628 | [66] 0.475

COC(=O)c1sccc1S(=O)(=O)Nc1cc(C(F)(F)F)cc(C(F)(F)F)c1
inactive: [1] 0.973 | [2] 0.967 | [3] 0.974 | [4] 0.974 | [5] 0.962 | [6] 0.973 | [7] 0.979 | [8] 0.957 | [9] 0.97 | [10] 0.967 | [11] 0.962 | [12] 0.969 | [13] 0.98 | [14] 0.971 | [15] 0.985 | [16] 0.936 | [17] 0.981 | [18] 0.965 | [19] 0.965 | [20] 0.974 | [21] 0.955 | [22] 0.962 | [23] 0.971 | [24] 1.03 | [25] 0.977 | [26] 1.07 | [27] 1.02 | [28] 1.06 | [29] 0.947 | [30] 0.978 | [31] 1.01 | [32] 0.9 | [33] 0.963 | [34] 0.97 | [35] 0.942 | [36] 1.07 | [37] 0.95 | [38] 0.956 | [39] 0.958 | [40] 0.969 | [41] 1.04 | [42] 0.902 | [43] 0.962 | [44] 0.966 | [45] 0.935 | [46] 0.972 | [47] 0.946 | [48] 0.971 | [49] 0.985 | [50] 0.956 | [51] 0.967 | [52] 0.997 | [53] 0.97 | [54] 0.961 | [55] 0.943 | [56] 0.971 | [57] 0.938 | [58] 0.955 | [59] 1.05 | [60] 0.934 | [61] 0.972 | [62] 0.987 | [63] 0.973 | [64] 0.97 | [65] 0.965 | [66] 0.967 | [67] 0.969 | [68] 0.955 | [69] 0.938 | [70] 0.974 | [71] 0.972
